The test has as its target Tyrosine-protein kinase Lyn (Homo sapiens) (UniProt P07948). Particulars: at 1 µM.
Chain of Tyrosine-protein kinase Lyn (Homo sapiens) (P07948 2-512 limits assumed): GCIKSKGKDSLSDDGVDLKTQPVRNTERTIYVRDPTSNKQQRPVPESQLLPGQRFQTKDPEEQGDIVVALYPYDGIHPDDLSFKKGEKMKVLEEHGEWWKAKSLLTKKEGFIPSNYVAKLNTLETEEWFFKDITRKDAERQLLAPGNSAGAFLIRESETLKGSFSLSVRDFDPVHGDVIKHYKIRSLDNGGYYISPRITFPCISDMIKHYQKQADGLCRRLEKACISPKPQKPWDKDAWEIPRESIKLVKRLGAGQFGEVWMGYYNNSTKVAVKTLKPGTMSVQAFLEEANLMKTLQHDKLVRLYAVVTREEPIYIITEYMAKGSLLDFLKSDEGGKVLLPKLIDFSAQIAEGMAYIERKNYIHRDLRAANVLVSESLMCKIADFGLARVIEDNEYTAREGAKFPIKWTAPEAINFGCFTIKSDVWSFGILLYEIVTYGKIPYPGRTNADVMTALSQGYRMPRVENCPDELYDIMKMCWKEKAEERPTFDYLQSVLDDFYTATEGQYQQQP
The compound `CCn1cc(-c2ccnc3[nH]ccc23)c(-c2cccc(NC(=O)Nc3ccc(OCc4ccccc4)cc3)c2)n1` gave an inhibition of 19.4%.

Turning to `Cc1cccc(Nc2ncc(-c3ccccc3)o2)c1`, the inhibition came out at 8.28%. Compound `Nc1nc(-c2ccc(F)cc2)c(-c2ccc3ncccc3n2)s1` came in with an inhibition of 39.4%. In the case of `FC(F)(F)c1cccc(-c2nn3ncccc3c2-c2ccnc(Nc3ccc4c(c3)OCCO4)n2)c1`, the inhibition came to 39.5%. Consider `CNC(=O)c1cncc(/C=C/c2ccccc2Cl)c1`, for which the inhibition amounted to 11.3%. Compound `O=C(O[C@H]1CN[C@H](C#Cc2cc3ncnc(Nc4ccc(Cc5ccccc5)cc4)c3s2)C1)N1CCOCC1` yielded an inhibition of 4.14%. In the case of `COc1ccc(-c2nn3ncccc3c2-c2ccnc(Nc3ccc4c(c3)OCCO4)n2)cc1` it was 60.4%; in that of `CCNC(=O)O[C@H]1CN[C@H](C#Cc2cc3ncnc(Nc4ccc(OCc5cccc(F)c5)c(Cl)c4)c3s2)C1`, 3.68%; in that of `COc1ccc(-c2oc3ncnc(N)c3c2-c2ccc(NC(=O)Nc3cc(C(F)(F)F)ccc3F)cc2)cc1`, 94.8%. Turning to `CCn1c(-c2nonc2N)nc2cnc(Oc3cccc(NC(=O)c4ccc(N(C)C)cc4)c3)cc21`, the inhibition came out at 1.6%. In turn, `CCn1c(-c2nonc2N)nc2c(C#CC(C)(C)O)nc(OC[C@H](N)c3ccccc3)cc21` displayed an inhibition of 4.52%. The compound `Fc1ccc(-c2nn3ncccc3c2-c2ccnc(Nc3ccc4c(c3)OCCO4)n2)cc1` gave an inhibition of 78.8%.

`COc1cccc(-c2c[nH]c3c(N/N=C/c4ccncc4)ncnc23)c1`: the inhibition stood at 83.3%. Compound `O=C(Nc1n[nH]c2cc(-c3ccc(F)cc3)ccc12)C1CC1` came in with an inhibition of 5.51%. `Clc1ccc(-c2nn3ncccc3c2-c2ccnc(Nc3ccccc3)n2)cc1` showed an inhibition of 40.7%.

The values above are taken from ChEMBL document CHEMBL1961873, “Compounds: GSK PKIS; Assays: Nanosyn kinase panel” (2012).
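Note: mean percent inhibition of the LYN A splice variant of the kinase.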
